Drawing on PubChem BioAssay (NCATS), this text covers Potency and outcome for 1 compound.

Experiment [1] addresses DNA repair nuclease/redox regulator APEX1 (Homo sapiens) (UniProt P27695). The experiment can be described thus: qHTS Validation Assay for Inhibitors of the Human Apurinic/apyrimidinic Endonuclease 1 (APE1) (AID 1705;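 further: TAMRA fluorescence gain over two minutes as APE1 cuts a quenched THF abasic duplex; series mostly up to about 57 µM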). The procedure, abridged: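 Endonuclease activity of human APE1 is followed as dequenching when the enzyme incises a tetrahydrofuran abasic site in a short duplex labelled 5'-TAMRA/3'-BHQ-2 (50 nM final), after 15 min enzyme–compound preincubation at room temperature.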
On the technique in general: qHTS replaces the single test concentration by a dilution series.

Experiment [2] is described as follows: Counterscreen for APE1 Inhibitors: Fluorescent Dye Displacement Validation Assay (AID 1707). The procedure, abridged:
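Signal: ThO fluorescence (ex 480 nm/em 540 nm) on binding 50 nM dsDNA; displacement by test compound reduces it. Conditions: 250 nM dye, 50 mM Tris-HCl pH7.5, 2 mM MgCl2, 50mM NaCl, 0.01% Tween-20.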
A general note: A counterscreen serves to expose hits that act by an unwanted route or on another target.

Experiment [3] deals with Endonuclease 4 (Escherichia coli (strain K12)) (UniProt P0A6C1). Nature of the experiment: Counterscreen for APE1 Inhibitors: qHTS Validation Assay for Inhibitors of Endonuclease IV (AID 1708). The procedure, abridged:
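The reaction buffer contained 50 mM Tris-HCl pH 7.5, 50 mM NaCl, 2 mM MgCl2, 1 mM DTT and 0.01% Tween-20. Incision of a 50 nM fluorophore/quencher THF substrate by 2 nM enzyme was measured kinetically.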

Experiment [4] in a line: qHTS for differential inhibitors of proliferation of Plasmodium falciparum line Dd2 (AID 1882).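 Further: series mostly up to about 29 µM; compound exposure of 72 h on infected erythrocytes; nearly all actives have a fitted effect of over 65% in size.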 The conditions noted are these: Potency: Plasmodium falciparum Dd2 proliferation inhibition. The procedure, abridged: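 RBC culture, 0.3% parasitemia / 2.5% Hct final; cpd added by pin tool in DMSO; 72 h, 37 C, 5% CO2; lysis buffer + SYBR Green I, o/n RT dark; FI 485/535; norm. to artemisinin 0.29 uM and DMSO.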

Experiment [5] can be described thus: qHTS for differential inhibitors of proliferation of Plasmodium falciparum line W2 (AID 1883).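 Further: potency means the concentration at half of the fitted maximal effect; parasites grown with compound for 72 h before lysis and staining.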 The conditions noted are these: Potency: Plasmodium falciparum W2 proliferation inhibition.
The target of experiment [6] is Ferritin light chain (Equus caballus) (UniProt P02791). Nature of the experiment: qHTS Validation Assay for Identification of Novel General Anesthetics (AID 2323). Further: series mostly up to about 77 µM. The procedure, abridged: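 Apoferritin from horse spleen (10 uM) was mixed with 1-aminoanthracene at 50% saturation in PBS, then compounds were added. After 10 min at room temperature, fluorescence was read (ex 380 nm, em 535 nm) and normalized to free-probe and complex controls.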

In experiment [7] the target is ATP-dependent DNA helicase Q1 (Homo sapiens) (UniProt P46063). Nature of the experiment: qHTS Validation Assay for Inhibitors of RecQ-Like Dna Helicase 1 (RECQ1) (AID 2353). The procedure, abridged:
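RECQ1T1 50 nM; forked duplex (20 bp + 30-nt ss tails) 200 nM, ATP 2 mM final; pH 8.0, 2 mM MgCl2, 2.5 ug/ml poly(dI-dC); 15 min compound preincubation; discontinuous kinetic read over 2 h at RT.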

Experiment [8] addresses RecQ-like DNA helicase BLM (Homo sapiens) (UniProt P54132). Nature of the experiment: qHTS Validation Assay for Inhibitors of Bloom's syndrome helicase (BLM) (AID 2364). The procedure, abridged:
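Forked 20-bp duplex substrate (200 nM, TAMRA/BHQ-2) plus 2 mM ATP added after 15 min compound preincubation with 50 nM enzyme, pH 8.0, poly(dI-dC) 2.5 ug/ml. Strand separation followed by fluorescence (525/598 nm) over 2 h, normalized to enzyme-free and DMSO controls.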

Experiment [9] in a line: Cytometric Cell-Based qHTS for Inhibitors of the mTORC1 Signaling Pathway in MEF (Tsc2-/-, p53-/-) Cells (AID 2660).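 Further: Tsc2 and p53 null MEFs carrying empty vector with compound for 24 h; percent of cells above a phospho-rpS6 to PI ratio cutoff in each well; series mostly up to about 38 µM.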 The procedure, abridged: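 Readout: Alexa-488 phospho-rpS6 (Ser235/236) intensity divided by PI intensity, thresholded against 7.5 nM rapamycin wells and reported as % positive cells. PI cell count served as the viability measure. Compound exposure was 24 hrs at 37 degree Celsius.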

Experiment [10] in a line: High Content Imaging Cell-Based qHTS for Inhibitors of the mTORC1 Signaling Pathway in MEF (Tsc2-/-, p53-/-) Cells (AID 2666).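 Further: percent of cells scored positive for phospho-rpS6 Ser235/236 immunostaining by imaging.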 The procedure, abridged: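 Tsc2-/-, p53-/- MEFs (empty-vector stable) grown in DMEM + 10% FBS were exposed to compounds for 24 hrs at 37 degree Celsius, fixed, and stained with Alexa-488 anti-phospho-rpS6 Ser235/236 plus Hoechst. Imaging gave the percentage of positive cells per well.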

Experiment [11] is described as follows: High Content Imaging Cell-Based qHTS for Inhibitors of the mTORC1 Signaling Pathway in MEF Cells (AID 2667).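 Further: Tsc2-/- p53-/- MEFs stably re-expressing wild-type Tsc2 exposed 24 h; series mostly up to about 38 µM.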 The procedure, abridged: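 Tsc2-/-, p53-/- MEFs stably re-expressing WT Tsc2, grown in DMEM + 10% FBS, were treated with compounds for 24 hrs at 37 degree Celsius, fixed, and stained with Alexa-488 phospho-rpS6 Ser235/236 antibody plus Hoechst; results given as % positive cells.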

A short description of experiment [12]: Cytometry Cell-Based qHTS for Inhibitors of the mTORC1 Signaling Pathway in MEF cells (AID 2668).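 Further: Tsc2-/- p53-/- mouse embryonic fibroblasts stably re-expressing wild-type Tsc2; percent cells positive for phospho-rpS6 Ser235/236 relative to propidium iodide stain; series mostly up to about 38 µM.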 The procedure, abridged: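 Pathway inhibition in WT Tsc2-rescued Tsc2-/-, p53-/- MEFs is measured as the Alexa-488 phospho-rpS6 to propidium iodide intensity ratio after 24 hrs of compound at 37 degree Celsius. PI-stained cell number gives viability.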
Experiment [13] is described as follows: Validation screen for inhibitors of Lassa infection (AID 463096; calls by dose curve).
Experiment [14] is described as follows: Validation screen for small molecules that induce DNA re-replication in MCF 10A normal breast cells (AID 463097). Further: nearly all actives have a fitted effect of over 60% in size. The procedure, abridged:
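DNA re-replication was detected as a rise in nuclei with elevated Hoechst fluorescence after a 48 hr compound exposure of MCF 10A cells at 37 C.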

Experiment [15] has as its target Ubiquitin carboxyl-terminal hydrolase 2 (Homo sapiens) (UniProt O75604). Nature of the experiment: qHTS Validation Assay for Inhibitors of Ubiquitin-specific Protease USP2a Using CHOP2 as the Reporter (AID 463106). The procedure, abridged: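 Readout was coupled fluorescence (Ex 485/Em 531 nm), read 60 min after adding 25 nM final Ub-CHOP2 and 25 nM reporter substrate. Beforehand, 10 nM final USP2 core had 30 min at RT with compound in pH 8.0 buffer. Curves were fitted after normalization to NEM and flagged for artifacts using time-zero reads.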

For experiment [16], the target named is DNA polymerase III PolC-type (Bacillus subtilis (strain 168)) (UniProt P13267). Nature of the experiment: qHTS Validation Assay for the Inhibitors of DNA Replication in Gram-Positive Bacteria (AID 485295).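 Further: reconstituted holoenzyme with PolC plus beta clamp SSB and primase; PicoGreen fluorescence of double-stranded DNA made on primed circular M13 template; series mostly up to about 57 µM.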 The procedure, abridged:
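Primed replication of single-stranded M13Gori by a four-protein B. subtilis holoenzyme is measured at room temperature. Double-stranded product is quantified by PicoGreen fluorescence after an EDTA stop; inhibition is scaled between DMSO and EDTA controls.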

Experiment [17] has as its target Tumor susceptibility gene 101 protein (Homo sapiens) (UniProt Q99816). Nature of the experiment: qHTS Validation Assay for Iinhibitors of HIV-1 Budding by Blocking the Interaction of PTAP/TSG101 (AID 485342; calls by dose curve). The procedure, abridged: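 Fluorescence anisotropy measured PTAP-Tsg101 interaction. Final concentrations were 10 uM protein domain and 50 nM labeled peptide, equilibrated 20 min at room temperature.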

Values without a mark were called inactive. Records with an inconclusive call do not appear. The source made the active and inactive calls. Unless noted, the call rests on the fitted dose curve; in most records, active means well fitted curve in the direction sought with a large enough effect; inconclusive means small, poorly fitted or top-dose-only effect, or another doubt; inactive means no such curve, though single readings can be large; an effect the other way counts as inactive or inconclusive.

RecQ-like DNA helicase BLM (Homo sapiens), sequence (P54132 whole entry, looked up): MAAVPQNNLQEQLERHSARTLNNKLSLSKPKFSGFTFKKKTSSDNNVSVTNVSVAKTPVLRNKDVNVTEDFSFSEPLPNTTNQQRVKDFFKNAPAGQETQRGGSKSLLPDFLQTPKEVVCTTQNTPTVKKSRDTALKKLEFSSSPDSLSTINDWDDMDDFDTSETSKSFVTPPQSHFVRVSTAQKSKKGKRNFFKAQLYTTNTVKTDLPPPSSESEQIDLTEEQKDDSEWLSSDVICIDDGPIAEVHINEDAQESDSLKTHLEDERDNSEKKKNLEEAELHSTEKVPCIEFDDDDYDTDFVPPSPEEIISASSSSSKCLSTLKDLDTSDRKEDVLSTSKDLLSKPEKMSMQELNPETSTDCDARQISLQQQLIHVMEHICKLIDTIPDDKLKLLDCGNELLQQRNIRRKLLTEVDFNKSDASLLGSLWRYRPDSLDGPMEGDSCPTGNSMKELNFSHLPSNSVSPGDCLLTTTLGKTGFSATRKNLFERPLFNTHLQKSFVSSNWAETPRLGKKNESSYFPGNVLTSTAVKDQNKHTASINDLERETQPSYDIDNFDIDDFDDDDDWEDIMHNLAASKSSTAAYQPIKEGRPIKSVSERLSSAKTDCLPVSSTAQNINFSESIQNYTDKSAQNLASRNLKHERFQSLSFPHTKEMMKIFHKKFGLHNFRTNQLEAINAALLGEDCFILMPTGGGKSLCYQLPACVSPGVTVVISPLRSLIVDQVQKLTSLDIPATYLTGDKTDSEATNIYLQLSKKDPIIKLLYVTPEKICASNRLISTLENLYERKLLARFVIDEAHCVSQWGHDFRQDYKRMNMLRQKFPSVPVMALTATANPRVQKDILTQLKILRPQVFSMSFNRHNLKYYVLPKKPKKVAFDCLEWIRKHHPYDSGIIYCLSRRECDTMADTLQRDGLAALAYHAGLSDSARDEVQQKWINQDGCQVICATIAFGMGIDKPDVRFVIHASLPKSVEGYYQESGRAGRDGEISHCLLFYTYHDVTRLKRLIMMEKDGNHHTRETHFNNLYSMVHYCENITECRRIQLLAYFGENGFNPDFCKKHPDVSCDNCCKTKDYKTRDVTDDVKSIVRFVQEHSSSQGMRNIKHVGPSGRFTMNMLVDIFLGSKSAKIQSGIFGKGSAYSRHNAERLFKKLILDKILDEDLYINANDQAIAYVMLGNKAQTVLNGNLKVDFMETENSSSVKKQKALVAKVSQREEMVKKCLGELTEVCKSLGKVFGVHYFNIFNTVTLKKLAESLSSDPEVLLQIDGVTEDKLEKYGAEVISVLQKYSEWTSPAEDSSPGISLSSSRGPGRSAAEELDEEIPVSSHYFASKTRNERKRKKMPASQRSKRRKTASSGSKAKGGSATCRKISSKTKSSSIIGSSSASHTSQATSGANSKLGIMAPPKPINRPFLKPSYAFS
Ubiquitin carboxyl-terminal hydrolase 2 (Homo sapiens), sequence (O75604 whole entry, looked up): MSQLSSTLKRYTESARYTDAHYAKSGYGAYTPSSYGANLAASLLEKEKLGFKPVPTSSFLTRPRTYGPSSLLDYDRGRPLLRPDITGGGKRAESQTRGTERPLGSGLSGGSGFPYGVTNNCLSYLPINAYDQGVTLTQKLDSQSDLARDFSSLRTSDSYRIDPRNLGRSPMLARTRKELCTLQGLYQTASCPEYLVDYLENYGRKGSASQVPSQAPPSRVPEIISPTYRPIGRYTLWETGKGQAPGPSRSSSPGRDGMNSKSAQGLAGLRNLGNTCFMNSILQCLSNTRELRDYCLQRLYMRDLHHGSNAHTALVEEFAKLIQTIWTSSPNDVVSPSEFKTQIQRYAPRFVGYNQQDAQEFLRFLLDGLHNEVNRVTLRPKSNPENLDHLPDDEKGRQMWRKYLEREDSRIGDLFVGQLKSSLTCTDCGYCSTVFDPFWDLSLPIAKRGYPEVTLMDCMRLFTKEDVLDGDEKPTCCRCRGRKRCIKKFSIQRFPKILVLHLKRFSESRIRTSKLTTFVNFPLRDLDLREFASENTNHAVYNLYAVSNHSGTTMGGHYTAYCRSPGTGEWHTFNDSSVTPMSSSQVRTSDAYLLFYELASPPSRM
Tumor susceptibility gene 101 protein (Homo sapiens), sequence (Q99816 whole entry, looked up, the tested form may be a part): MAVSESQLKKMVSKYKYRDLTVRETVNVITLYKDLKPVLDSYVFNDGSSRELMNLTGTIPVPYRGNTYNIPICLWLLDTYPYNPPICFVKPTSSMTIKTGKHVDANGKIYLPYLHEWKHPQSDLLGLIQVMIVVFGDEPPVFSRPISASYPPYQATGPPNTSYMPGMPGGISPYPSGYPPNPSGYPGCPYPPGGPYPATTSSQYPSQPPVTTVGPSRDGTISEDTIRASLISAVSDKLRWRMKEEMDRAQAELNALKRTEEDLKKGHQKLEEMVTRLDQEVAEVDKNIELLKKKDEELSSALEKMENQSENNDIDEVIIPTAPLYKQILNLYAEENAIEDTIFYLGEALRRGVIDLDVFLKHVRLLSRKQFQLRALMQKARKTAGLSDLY
DNA polymerase III PolC-type (Bacillus subtilis (strain 168)), sequence (P13267 whole entry, looked up): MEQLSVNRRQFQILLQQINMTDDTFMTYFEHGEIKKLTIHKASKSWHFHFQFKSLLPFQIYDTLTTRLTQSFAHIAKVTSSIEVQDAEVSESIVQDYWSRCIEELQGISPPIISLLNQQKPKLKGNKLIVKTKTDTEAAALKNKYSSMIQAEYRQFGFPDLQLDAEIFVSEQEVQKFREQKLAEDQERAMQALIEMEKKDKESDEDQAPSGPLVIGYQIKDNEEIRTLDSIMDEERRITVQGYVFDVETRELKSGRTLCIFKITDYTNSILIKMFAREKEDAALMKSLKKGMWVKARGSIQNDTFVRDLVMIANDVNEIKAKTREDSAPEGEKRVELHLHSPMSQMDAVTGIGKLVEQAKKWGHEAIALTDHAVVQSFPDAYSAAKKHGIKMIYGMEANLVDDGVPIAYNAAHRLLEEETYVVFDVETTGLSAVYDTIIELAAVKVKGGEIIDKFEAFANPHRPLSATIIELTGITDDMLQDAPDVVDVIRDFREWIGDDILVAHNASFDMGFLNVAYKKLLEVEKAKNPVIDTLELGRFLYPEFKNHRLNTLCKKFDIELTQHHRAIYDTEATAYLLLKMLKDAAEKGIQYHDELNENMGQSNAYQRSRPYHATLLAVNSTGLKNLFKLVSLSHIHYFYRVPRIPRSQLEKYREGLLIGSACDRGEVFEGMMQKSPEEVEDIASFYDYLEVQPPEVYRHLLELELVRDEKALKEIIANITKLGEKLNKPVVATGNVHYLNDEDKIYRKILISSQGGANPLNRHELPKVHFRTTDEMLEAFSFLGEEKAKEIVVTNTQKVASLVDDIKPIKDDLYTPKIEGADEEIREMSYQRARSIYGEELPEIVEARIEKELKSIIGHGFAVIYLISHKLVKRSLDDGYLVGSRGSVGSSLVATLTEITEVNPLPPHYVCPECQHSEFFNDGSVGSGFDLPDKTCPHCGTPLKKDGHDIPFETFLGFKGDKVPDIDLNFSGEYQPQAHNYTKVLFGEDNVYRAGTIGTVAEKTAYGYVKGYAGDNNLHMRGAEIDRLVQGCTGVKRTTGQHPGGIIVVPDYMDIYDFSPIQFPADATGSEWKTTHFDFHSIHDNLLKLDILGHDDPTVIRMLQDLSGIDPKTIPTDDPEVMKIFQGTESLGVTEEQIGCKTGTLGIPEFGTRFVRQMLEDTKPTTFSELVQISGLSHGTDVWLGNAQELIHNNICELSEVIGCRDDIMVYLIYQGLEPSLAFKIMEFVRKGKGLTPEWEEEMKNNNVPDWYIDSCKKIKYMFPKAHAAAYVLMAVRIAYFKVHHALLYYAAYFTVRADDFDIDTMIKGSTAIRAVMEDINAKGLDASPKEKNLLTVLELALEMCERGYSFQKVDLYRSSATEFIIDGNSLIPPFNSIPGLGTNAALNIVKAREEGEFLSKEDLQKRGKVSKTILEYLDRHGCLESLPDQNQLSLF
Ferritin light chain (Equus caballus), sequence (P02791 2-175 limits assumed): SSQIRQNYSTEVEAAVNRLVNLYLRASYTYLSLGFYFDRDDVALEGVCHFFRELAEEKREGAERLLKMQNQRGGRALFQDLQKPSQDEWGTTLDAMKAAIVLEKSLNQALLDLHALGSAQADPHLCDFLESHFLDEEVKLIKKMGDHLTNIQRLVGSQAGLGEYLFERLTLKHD
DNA repair nuclease/redox regulator APEX1 (Homo sapiens), sequence (P27695 whole entry, looked up): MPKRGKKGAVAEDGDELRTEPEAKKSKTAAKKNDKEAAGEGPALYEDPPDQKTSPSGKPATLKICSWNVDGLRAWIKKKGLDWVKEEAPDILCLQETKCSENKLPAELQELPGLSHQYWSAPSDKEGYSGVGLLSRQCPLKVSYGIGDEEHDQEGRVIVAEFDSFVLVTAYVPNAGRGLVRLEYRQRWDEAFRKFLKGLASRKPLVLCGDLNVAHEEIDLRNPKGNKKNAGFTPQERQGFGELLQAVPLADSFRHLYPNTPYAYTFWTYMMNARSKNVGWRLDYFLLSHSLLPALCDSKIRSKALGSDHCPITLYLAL
ATP-dependent DNA helicase Q1 (Homo sapiens), sequence (P46063 whole entry, looked up): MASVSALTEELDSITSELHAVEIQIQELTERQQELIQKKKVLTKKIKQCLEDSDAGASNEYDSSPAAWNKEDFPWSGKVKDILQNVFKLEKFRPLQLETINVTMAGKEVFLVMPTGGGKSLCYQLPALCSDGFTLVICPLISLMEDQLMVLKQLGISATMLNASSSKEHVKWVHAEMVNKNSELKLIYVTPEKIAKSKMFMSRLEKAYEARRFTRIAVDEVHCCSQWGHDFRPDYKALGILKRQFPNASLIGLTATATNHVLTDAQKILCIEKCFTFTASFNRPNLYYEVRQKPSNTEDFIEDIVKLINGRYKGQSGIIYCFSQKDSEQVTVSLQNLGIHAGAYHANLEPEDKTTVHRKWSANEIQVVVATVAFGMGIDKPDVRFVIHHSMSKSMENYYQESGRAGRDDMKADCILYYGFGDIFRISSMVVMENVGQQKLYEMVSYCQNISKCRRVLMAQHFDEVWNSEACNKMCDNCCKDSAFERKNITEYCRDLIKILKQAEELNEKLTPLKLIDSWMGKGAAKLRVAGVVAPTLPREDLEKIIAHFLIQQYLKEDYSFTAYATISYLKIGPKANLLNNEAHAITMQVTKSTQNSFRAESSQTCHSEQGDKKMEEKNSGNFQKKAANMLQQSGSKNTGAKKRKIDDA

On to `O=[N+]([O-])c1ccc(O[C@@H]2O[C@H](CO)[C@@H](O)[C@H](O)[C@H]2F)c([N+](=O)[O-])c1`, for which the Potency entry in [1], in experiment [2], in [4], in experiment [7], in [8] and in [10] was “inactive” throughout. The Potency entry in experiment [11], in experiment [12], in [13], in experiment [14], in experiment [15] and in experiment [16] was “inactive” in each case. The result in [3], in experiment [6], in [9] and in experiment [17] was inactive. In [5], the Potency was 11.2 µM (active).
